From PubChem BioAssay (NCATS)
Where “and” joins values, the source holds several entries; their conditions need not be identical. Identical values can stand only once. Unmarked numbers belong to inactive results. Inconclusive results are not listed. A call without a number means that no potency is given here. Calls of active or inactive are those of the source. Unless noted, calls follow the shape of the dose curve; as a rule, active = well fitted curve in the direction sought with a large enough effect; inconclusive = small, poorly fitted or top-dose-only effect, or another doubt; inactive = no such curve, though single readings can be large; an effect the other way counts as inactive or inconclusive.

What was measured:
[1] = target: Glucocorticoid receptor (Homo sapiens) (UniProt P04150); test: GR-GFP Redistribution (AID 450;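 active = compounds whose dose series gives a full or clear partial fitted curve of increased nuclear translocation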; also: potency is read from the fitted curve at half-maximal effect); details: U2OS GR-GFP nuclear translocation, laser cytometry, 2 h
Sequence of Glucocorticoid receptor (Homo sapiens) (P04150 whole entry, looked up): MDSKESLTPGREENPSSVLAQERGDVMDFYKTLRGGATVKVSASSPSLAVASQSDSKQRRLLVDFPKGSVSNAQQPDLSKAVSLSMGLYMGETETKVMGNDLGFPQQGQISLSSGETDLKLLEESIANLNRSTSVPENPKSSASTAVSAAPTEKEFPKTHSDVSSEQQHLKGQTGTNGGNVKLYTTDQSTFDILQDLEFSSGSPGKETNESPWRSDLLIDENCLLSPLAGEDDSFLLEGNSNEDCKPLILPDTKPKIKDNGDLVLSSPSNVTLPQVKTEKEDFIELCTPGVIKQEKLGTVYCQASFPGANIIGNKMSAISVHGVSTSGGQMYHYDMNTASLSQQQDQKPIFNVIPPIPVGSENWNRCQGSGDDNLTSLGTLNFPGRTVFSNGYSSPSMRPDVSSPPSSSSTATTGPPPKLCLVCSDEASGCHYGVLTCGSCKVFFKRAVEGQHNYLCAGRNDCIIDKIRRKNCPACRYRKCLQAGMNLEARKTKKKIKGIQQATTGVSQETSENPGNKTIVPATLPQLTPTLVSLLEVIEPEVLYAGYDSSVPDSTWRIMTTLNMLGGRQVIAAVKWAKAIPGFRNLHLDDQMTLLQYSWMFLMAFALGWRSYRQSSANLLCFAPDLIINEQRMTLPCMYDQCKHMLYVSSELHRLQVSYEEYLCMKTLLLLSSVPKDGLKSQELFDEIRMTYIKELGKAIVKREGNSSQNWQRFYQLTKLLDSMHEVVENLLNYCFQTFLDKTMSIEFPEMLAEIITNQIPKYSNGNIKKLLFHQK

[2] = Cell Viability - HUV-EC-C (AID 542);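 also: cells exposed to compound for 40 hours; nearly all actives have a fitted effect of over 35% in size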; also: potency is read from the fitted curve at half-maximal effect
Summary of the method: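 Luminescent ATP read-out (CellTiter-Glo, 20 min room temperature) after 40 hr compound treatment of HUV-EC-C cells at 37 °C. Concentration-response data fitted with the standard Hill equation to give AC50; tamoxifen and doxorubicin served as positive controls.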

[3] = Cell Viability - H-4-II-E (AID 543);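 also: cells exposed to compound for 40 hours; nearly all actives have a fitted effect of over 35% in size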; also: potency is read from the fitted curve at half-maximal effect
Summary of the method: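 qHTS, rat hepatoma H-4-II-E, 1500 cells/well; 40 hr compound exposure, 37 °C; CellTiter-Glo ATP luminescence after 20 min RT; AC50 by standard Hill fit.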

[4] = Cell Viability - SH-SY5Y (AID 544);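 also: cells exposed to compound for 40 hours; nearly all actives have a fitted effect of over 55% in size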; also: potency is read from the fitted curve at half-maximal effect
Summary of the method: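 SH-SY5Y, 1500 cells/well, 5 hr pre-incubation 37 °C; cpd 40 hr 37 °C; CellTiter-Glo 20 min RT; luminescence (ATP) read. qHTS concentration-response, Hill fit → AC50. Tamoxifen, doxorubicin as positive controls.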

[5] = Cellular Toxicity (caspase-3) HepG2 (AID 654); also: potency is read from the fitted curve at half-maximal effect;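 as to caspase-3 activation: cells exposed to compound for 16 hours before reading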
Summary of the method: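 Luminescent Caspase-Glo 3/7 readout after 16 hr compound exposure of human hepatocellular carcinoma HepG2 cells at 37 °C; qHTS concentration-response, normalized DMSO = 0%, 100 uM tamoxifen = 100%; AC50 by standard Hill equation.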

[6] = Cellular Toxicity (caspase-3) Jurkat (AID 655);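 also: cells exposed to compound for 16 h at 37 °C before reading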; also: potency is read from the fitted curve at half-maximal effect
Summary of the method: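 Jurkat cells (5000/well) in complete medium exposed 16 h at 37 C; caspase-3/7 activity read by Caspase-Glo luminescence after 20 min at room temperature. Normalized to DMSO and 100 uM tamoxifen; AC50 from Hill fits.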

[7] = Cellular Toxicity (caspase-3) HUV-EC-C (AID 656)
Summary of the method: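 HUV-EC-C cells (1000/well) in complete medium, compound-treated 16 h at 37 °C; caspase-3/7 activity read by Caspase-Glo 3/7 luminescence. Normalized to DMSO (basal) and 100 uM tamoxifen (100%); AC50 from Hill-equation concentration-response fits.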

[8] = Cellular Toxicity (caspase-3) SHSY5Y (AID 657)
Summary of the method: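 SH-SY5Y human neuroblastoma cells, 1500/well, exposed to compound for 16 hours at 37 °C in complete medium. Caspase-3/7 activity read by Caspase-Glo luminescence after 1 hr at room temperature, normalized to DMSO and 10 uM staurosporine; AC50 from Hill fit.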

[9] = Cellular Toxicity (caspase-3) BJ (AID 658)
Summary of the method: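 Caspase-Glo 3/7 luminescence, read 1 hr after reagent at room temperature, in normal BJ fibroblasts exposed 16 hours at 37 °C. AC50 values from Hill-equation concentration-response, scaled between DMSO basal and 10 uM staurosporine as 100%.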

[10] = Cellular Toxicity (caspase-3) MRC-5 (AID 659); details: Potency: caspase-3 activation; also: potency is read from the fitted curve at half-maximal effect
Summary of the method: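 Luminescent Caspase-Glo 3/7 read-out (1 h, room temperature) after a 16 h, 37 °C compound exposure of MRC-5 lung fibroblasts at 1500 cells/well. Concentration-response AC50 from Hill equation; 0% DMSO, 100% 10 uM staurosporine.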

[11] = Cellular Toxicity (caspase-3) Mesangial (AID 660);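 also: cells exposed to compound for 16 h before the caspase read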
Summary of the method: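 Luminescent Caspase-Glo 3/7 readout (aminoluciferin substrate cleavage, 20 min RT) after 16 h compound exposure at 37 °C of normal human mesangial cells. Signal increase normalized between DMSO basal and 100 uM tamoxifen; Hill-equation AC50.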

[12] = Cellular Toxicity (caspase-3) H-4-II-E (AID 663);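 also: cells exposed to compound for 16 hr before readout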
Summary of the method: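 Caspase 3/7 activation measured by luminescent aminoluciferin substrate cleavage after 16 hr compound treatment of H-4-II-E cells in complete medium. Increase normalized between DMSO (basal) and 100 uM tamoxifen (100%); Hill-equation AC50 from concentration-response.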

[13] = Cellular Toxicity (caspase-3) Hek293 (AID 664);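 also: cells exposed to compound for 16 h at 37 °C before readout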
Summary of the method: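 Luminescent Caspase-Glo 3/7 readout (aminoluciferin release) in HEK293 cells after 16 h compound treatment, 37 °C. Normalization: DMSO = basal, 100 uM tamoxifen = 100% stimulation. Concentration-response fitted with standard Hill equation for AC50.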

[14] = Cellular Toxicity (caspase-3) N2a (AID 665);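 also: compound exposure lasted 16 h at 37 °C before readout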
Summary of the method: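 Luminescent Caspase-Glo 3/7 readout in N2a mouse neuroblastoma cells after 16 h compound exposure at 37 °C. Signal scaled to DMSO (basal) and 10 uM staurosporine (100%). Concentration-response fitted with Hill equation for AC50.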

[15] = Cellular Toxicity (caspase-3) NIH 3T3 (AID 666)
Summary of the method: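 NIH 3T3, 1000 cells/well, 5 hr settle then 16 hr compound at 37°C; Caspase-Glo 3/7, 20 min RT, luminescence. DMSO = basal, 100 uM tamoxifen = 100%. Hill-equation AC50, qHTS.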

[16] = target: Mitogen-activated protein kinase 10 (Mus musculus) (UniProt Q61831); test: JNK3 AlphaScreen Assay (AID 530; active = well fitted curve in either direction with a large enough effect, not every such curve was filed as active;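 also: kinase came from lysate of stimulated human HepG2 cells; signal reports phosphorylation of biotinylated GST-cJun 1-79 at Ser73 with 10 µM ATP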)
Summary of the method: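 Kinase buffer: 20 mM Tris-HCl pH 7.6, 10 mM MgCl2, 1 mM DTT, 0.1 mM Na3VO4, 0.01% Tween-20; ATP 10 uM. Substrate biotin-GST-cJun(1-79), enzyme from activated HepG2 lysates. Detection by Ser73 phospho-antibody AlphaScreen.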

[17] = target: Cytochrome P450 2C9 (Homo sapiens) (UniProt P11712); test: qHTS Assay for Inhibitors and Substrates of Cytochrome P450 2C9 (AID 883); also: nearly all actives have a fitted effect of over 60% in size
Sequence of Cytochrome P450 2C9 (Homo sapiens) (P11712 whole entry, looked up): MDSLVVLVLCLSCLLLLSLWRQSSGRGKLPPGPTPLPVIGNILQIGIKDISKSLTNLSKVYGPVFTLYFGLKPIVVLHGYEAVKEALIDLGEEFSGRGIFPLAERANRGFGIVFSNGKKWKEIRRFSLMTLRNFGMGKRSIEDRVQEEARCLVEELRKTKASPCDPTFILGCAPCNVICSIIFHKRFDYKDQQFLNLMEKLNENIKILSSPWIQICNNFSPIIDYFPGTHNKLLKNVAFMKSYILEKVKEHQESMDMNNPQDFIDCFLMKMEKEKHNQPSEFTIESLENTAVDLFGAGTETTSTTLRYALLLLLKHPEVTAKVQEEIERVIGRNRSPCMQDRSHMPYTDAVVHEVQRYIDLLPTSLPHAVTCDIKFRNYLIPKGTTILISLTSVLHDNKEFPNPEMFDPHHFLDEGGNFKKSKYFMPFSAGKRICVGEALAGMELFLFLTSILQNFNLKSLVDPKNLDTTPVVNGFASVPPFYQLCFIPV
Summary of the method: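 Inhibition of CYP2C9 is scored as loss of luminescence, with 57uM sulphaphenazole defining 100% inhibition. Substrate Luciferin-H is used at 100uM, equal to its KM; enzyme at 10nM in 25mM KPO4, 60 min at 37C with NADPH regeneration.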

[18] = Stat Signaling Pathway (AID 446; active = well fitted curve in either direction with a large enough effect, not every such curve was filed as active;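 also: ME-180 cervical cancer cells given 40 pM IL-6 alongside compound; SIE-controlled beta-lactamase reporter measured as 460/530 nm FRET emission ratio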); details: ME-180 (cervical carcinoma) SIE beta-lactamase reporter, IL-6 stimulated, 5 h
Summary of the method: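 Emission at 460 and 530 nm (excitation 405 nm) reports SIE-controlled beta-lactamase in ME-180 cells. Cells received compound with 40 pM IL-6 for 5 hrs at 37 C; data scaled between 300 pM IL-6 and 125 nM JAK-inhibitor controls.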

[19] = target: 3',5'-cyclic-AMP phosphodiesterase 4B (Homo sapiens) (UniProt Q07343); test: qHTS Assay for Inhibitors of PDE-IV (AID 607; active = well fitted activation curve with a large enough effect in the main read-out, with a control signal flat, not every such curve was filed as active)
Sequence of 3',5'-cyclic-AMP phosphodiesterase 4B (Homo sapiens) (Q07343 whole entry, looked up): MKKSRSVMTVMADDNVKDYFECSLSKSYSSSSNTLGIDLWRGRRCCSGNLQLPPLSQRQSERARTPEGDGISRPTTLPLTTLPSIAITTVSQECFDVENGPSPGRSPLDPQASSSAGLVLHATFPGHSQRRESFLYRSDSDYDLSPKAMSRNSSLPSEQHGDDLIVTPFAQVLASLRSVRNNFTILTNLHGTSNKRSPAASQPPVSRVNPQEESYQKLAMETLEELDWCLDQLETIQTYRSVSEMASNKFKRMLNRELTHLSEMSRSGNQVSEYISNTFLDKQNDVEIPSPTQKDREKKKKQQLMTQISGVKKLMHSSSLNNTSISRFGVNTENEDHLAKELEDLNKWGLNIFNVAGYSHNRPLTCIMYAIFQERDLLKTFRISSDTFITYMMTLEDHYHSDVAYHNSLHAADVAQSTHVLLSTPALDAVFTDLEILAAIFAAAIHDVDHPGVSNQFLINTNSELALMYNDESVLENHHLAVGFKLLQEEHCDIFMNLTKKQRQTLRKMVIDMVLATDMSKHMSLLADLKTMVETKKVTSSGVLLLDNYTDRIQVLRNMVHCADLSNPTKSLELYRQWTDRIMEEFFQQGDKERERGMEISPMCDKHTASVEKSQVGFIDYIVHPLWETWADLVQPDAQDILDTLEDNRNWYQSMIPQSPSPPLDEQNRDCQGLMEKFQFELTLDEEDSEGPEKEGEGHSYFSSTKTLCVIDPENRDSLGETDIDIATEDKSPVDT
Summary of the method: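 The readout is membrane depolarisation from a cAMP-sensing CNG channel, detected with a potential dye at ex 535/em 590. Cells were HEK293-derived (endogenous PDE-IV) at 1000 cells/well, titrated up to 22.9 uM final.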

[20] = target: Guanine nucleotide-binding protein G(i) subunit alpha-1 (Homo sapiens) (UniProt P63096); test: qHTS Assay for Inhibitors of RGS12 GoLoco Motif Activity (Green Fluorophore) (AID 879);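 also: negative values mean loss of peptide binding seen as reduced polarization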
Sequence of Guanine nucleotide-binding protein G(i) subunit alpha-1 (Homo sapiens) (P63096 whole entry, looked up): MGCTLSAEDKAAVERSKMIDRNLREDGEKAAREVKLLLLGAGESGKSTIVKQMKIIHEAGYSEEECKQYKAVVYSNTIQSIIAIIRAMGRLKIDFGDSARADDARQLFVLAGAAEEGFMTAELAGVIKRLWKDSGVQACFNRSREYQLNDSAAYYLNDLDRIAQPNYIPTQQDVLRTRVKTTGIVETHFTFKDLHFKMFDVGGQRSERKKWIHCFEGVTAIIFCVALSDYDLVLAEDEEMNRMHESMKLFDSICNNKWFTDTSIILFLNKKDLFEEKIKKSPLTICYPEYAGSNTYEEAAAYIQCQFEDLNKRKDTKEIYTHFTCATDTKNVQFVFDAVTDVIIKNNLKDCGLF
Summary of the method: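 A drop in FITC polarization marked displacement of the FITC-tagged RGS12 GoLoco peptide (10 nM) from Gαi1 (50 nM). Compounds were incubated 10 min at room temperature in Tris pH 7.5 buffer containing 150 mM NaCl, 0.1 mM GDP and 0.05% NP40; unlabeled peptide titration served as control.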

CC1=C(/C=C/C(C)=C/C=C/C(C)=C/C(=O)O)C(C)(C)CCC1
Potency [1]: > 20.6 µM

[Cl][In]([Cl])[Cl]
Potency [2]: inactive
Potency [3]: inactive
Potency [4]: inactive
Potency [5]: inactive
Potency [6]: inactive
outcome [7]: inactive
outcome [8]: inactive
outcome [9]: inactive
Potency [10]: inactive
outcome [11]: inactive
outcome [12]: inactive
outcome [13]: inactive
outcome [14]: inactive
outcome [15]: inactive

O=c1cc(CO)occ1O
Potency [1]: > 46 µM
Potency [16]: inactive
Potency [17]: inactive

O=C(O)CN1C(=O)c2cccc3cccc(c23)C1=O
Potency [16]: inactive

NCCNCCNCCNCCN
Potency [16]: inactive
Potency [2]: inactive
Potency [3]: inactive
Potency [4]: inactive
Potency [5]: inactive
Potency [6]: inactive
outcome [7]: inactive
outcome [8]: inactive
outcome [9]: inactive
Potency [10]: inactive
outcome [11]: inactive
outcome [12]: inactive
outcome [13]: inactive
outcome [14]: inactive
outcome [15]: inactive

CC1=C(CC(=O)O)c2cc(F)ccc2/C1=C\c1ccc(S(C)(=O)=O)cc1
activity, negative = inhibition ([18]; at 38 µM (top of the series)): -25.4%
Potency [16]: inactive
outcome [19]: inactive
outcome [20]: inactive

Nc1ncnc2c1ncn2[C@@H]1O[C@H](CO)[C@@H](O)[C@H]1O
Potency [1]: > 20.6 µM

C[C@]12CC[C@@H]3c4ccc(O)cc4CC[C@H]3[C@@H]1CCC2=O
activity, negative = inhibition ([18]; at 17.2 µM (top of the series)): -23.3%
outcome [20]: inactive

CN(C)CCN(Cc1ccccc1)c1ccccn1
Potency [1]: > 20.6 µM

OCc1cc(C(O)CNCCCCCCOCCCCc2ccccc2)ccc1O (centres undefined)
outcome [20]: inactive

Cc1cc2c(cc1S(N)(=O)=O)S(=O)(=O)CCC2
activity, negative = inhibition ([18]; at 17.2 µM (top of the series)): -10.1%
Potency [1]: > 20.6 µM
Potency [16]: inactive
outcome [19]: inactive
Potency [17]: inactive

CCn1cc(C(=O)O)c(=O)c2cnc(N3CCNCC3)nc21
activity, negative = inhibition ([18]; at 17.2 µM (top of the series)): 3.23% and 2.72%
Potency [16]: inactive
outcome [19]: inactive

Cc1c(O)cccc1C(=O)N[C@@H](CSc1ccccc1)[C@H](O)CN1C[C@H]2CCCC[C@H]2C[C@H]1C(=O)NC(C)(C)C
Potency [16]: inactive
Potency [2]: 31.6 µM (active)
Potency [3]: 31.6 µM (active)
Potency [4]: 1.26 µM (active)
Potency [5]: 63.1 µM (active)
Potency [6]: 31.6 µM (active)
outcome [7]: inactive
outcome [8]: inactive
outcome [9]: inactive
Potency [10]: 50.1 µM (active)
outcome [11]: inactive
outcome [14]: inactive
outcome [15]: inactive

Oc1cccc(O)c1
Potency [16]: inactive
Potency [2]: inactive
Potency [3]: inactive
Potency [5]: inactive
Potency [6]: inactive
outcome [7]: inactive
outcome [8]: inactive
outcome [9]: inactive
Potency [10]: inactive
outcome [11]: inactive
outcome [12]: inactive
outcome [13]: inactive
outcome [14]: inactive
outcome [15]: inactive

Nc1cc(=O)[nH]c(N)n1
activity, negative = inhibition ([18]; at 38 µM (top of the series)): 1.02%
outcome [19]: inactive
outcome [20]: inactive
Potency [17]: inactive

Nc1ccc(S(=O)(=O)Nc2ccc(Cl)nn2)cc1
activity, negative = inhibition ([18]; at 17.2 µM (top of the series)): -3.21%
Potency [16]: inactive
outcome [19]: inactive

CC(=O)OCC(=O)[C@@]1(O)CC[C@H]2[C@@H]3CCC4=CC(=O)CC[C@]4(C)[C@H]3C(=O)C[C@@]21C
activity, negative = inhibition ([18]; at 17.2 µM (top of the series)): 11.3%
outcome [20]: inactive

NCCNCCNCCN
Potency [16]: inactive
Potency [2]: inactive
Potency [3]: inactive
Potency [4]: inactive
Potency [5]: inactive
Potency [6]: inactive
outcome [7]: inactive
outcome [8]: inactive
outcome [9]: inactive
Potency [10]: inactive
outcome [11]: inactive
outcome [12]: inactive
outcome [13]: inactive
outcome [14]: inactive
outcome [15]: inactive

c1ccc(CN(CC2=NCCN2)c2ccccc2)cc1
activity, negative = inhibition ([18]; at 17.2 µM (top of the series)): -2.58% and 2.91% and -16.4%
Potency [16]: inactive
outcome [19]: inactive

Cc1cccc(Nc2cc(Cl)nc(SCC(=O)O)n2)c1C
activity, negative = inhibition ([18]; at 7.69 µM (top of the series)): 0.678%
Potency [1]: > 46 µM
activity change, negative = inhibition [16]: 0.662% [at 11.4 µM]
outcome [19]: inactive
activity change, negative = inhibition [17]: -10.9% [at 11.4 µM]

COc1ccccc1O
Potency [16]: inactive
Potency [2]: inactive
Potency [3]: inactive
Potency [4]: inactive
Potency [5]: inactive
Potency [6]: inactive
outcome [7]: inactive
outcome [8]: inactive
outcome [9]: inactive
Potency [10]: inactive
outcome [11]: inactive
outcome [12]: inactive
outcome [13]: inactive
outcome [14]: inactive
outcome [15]: inactive

CC(C)C(=O)c1c(C(C)C)nn2ccccc12
activity, negative = inhibition ([18]; at 38 µM (top of the series)): 2.52%
Potency [16]: inactive
outcome [20]: inactive
Potency [17]: inactive
